# Test results reported in PubChem BioAssay (NCATS).
# Records with an inconclusive call do not appear. Unmarked numbers belong to inactive results. Active and inactive are the calls of the source. Calls come from the whole dose curve; as a rule, active = well fitted cell-killing curve with a large enough effect; inconclusive = small, poorly fitted or top-dose-only effect, or effect the other way; inactive = no such curve, though single readings can be large or run the other way.
# Assay: Quantitative High-Throughput drug screen in 47 multiple myeloma cell lines against the NCATS MIPE library collection: U266_ATCC cell viability assay (AID 1919864); note: nearly all actives have a fitted effect of over 35% in size;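 for viability (% of DMSO control): 0% = media-only wells without cells and 100% = DMSO-only wells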
# Conditions: U266 myeloma viability, CellTiter-Glo ATP luminescence, 48 h; series mostly up to 45.8 µM; viability (% of DMSO control): at the top concentration
# How it was run: (§1)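 ATP-based luminescence (CellTiter-Glo, 5 min RT incubation) quantified surviving cells following two days' treatment with MIPE 4.0 agents at 37 °C, 5% CO2.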
# Potency is the fitted concentration of half-maximal effect.
SMILES,viability (% of DMSO control),Potency
CC1C(=O)OC2C(O)C34C5CC(C(C)(C)C)C36C(OC(=O)C6O)OC4(C(=O)O5)C12O (stereo not drawn),108%,–
C[C@@H](NC(=O)c1ncnc(N)c1Cl)c1ncc(C(=O)Nc2cc(C(F)(F)F)c(Cl)cn2)s1,–,26.4 µM (active)
CN(C)CC[C@H](CSc1ccccc1)Nc1ccc(S(=O)(=O)NC(=O)c2ccc(N3CCN(Cc4ccccc4-c4ccc(Cl)cc4)CC3)cc2)cc1[N+](=O)[O-],–,14.8 µM (active)
C[C@@H]1C[C@H]2[C@@H]3CCC4=CC(=O)C=C[C@]4(C)[C@@]3(F)[C@@H](O)C[C@]2(C)[C@@]1(O)C(=O)CO,99.9%,–
C[C@]12C=CC(=O)C=C1CC[C@@H]1[C@@H]2[C@@H](O)C[C@@]2(C)[C@@H]1CC[C@]2(O)C(=O)CO,130%,–
CN1[C@H]2CC[C@H]1CC(OC(=O)c1c[nH]c3ccccc13)C2 (stereo partly drawn),–,10.5 µM (active)
Cc1cnc(-c2cc(N3CCN(C(=O)CCS(C)(=O)=O)CC3)ncc2Cl)c(C)c1,113%,–
CN[C@@H]1[C@@H](O)[C@@H](O[C@@H]2[C@@H](O)[C@H](O[C@H]3O[C@H](CN)[C@@H](O)[C@H](O)[C@@H]3O)[C@@H](N)C[C@@H]2NC(=O)[C@@H](O)CN)OC[C@]1(C)O,–,18.7 µM (active)
CN1CCN(c2ncc(-c3cc(Cl)cc(Cl)c3Cl)c(N)n2)CC1,–,26.4 µM (active)
NC(=O)c1ccc(N(C(N)=O)c2c(F)cccc2F)nc1-c1ccc(F)cc1F,88%,–
NS(=O)(=O)c1cc(Cl)c(Cl)c(S(N)(=O)=O)c1,110%,–
CCN(CC)CCCCNc1nc2cc(Cl)c(Cl)cc2nc1-c1ccc(-c2cccs2)s1,–,23.5 µM (active)
CO[C@H]1/C=C\O[C@@]2(C)Oc3c(C)c(O)c4c(O)c(c(C=NN5CCN(C6CCCC6)CC5)c(O)c4c3C2=O)NC(=O)C(C)=CC=C[C@H](C)[C@H](O)[C@@H](C)[C@@H](O)[C@@H](C)[C@H](OC(C)=O)[C@H]1C,–,16.6 µM (active)
CC1(C)[C@H]2CC[C@]3(C)[C@@H](C(=O)C=C4[C@@H]5C[C@@](C)(C(=O)O)CC[C@]5(C)CC[C@]43C)[C@@]2(C)CC[C@@H]1O,129%,–
Cc1ccc2c(=O)c3cccc(CC(=O)O)c3oc2c1C,–,18.7 µM (active)
Cc1[nH]c(C=C2C(=O)Nc3ccc(S(=O)(=O)N(C)c4cccc(Cl)c4)cc32)c(C)c1C(=O)N1CCN(C)CC1,–,23.5 µM (active)
COc1ccnc(CS(=O)c2nc3ccc(OC(F)F)cc3[nH]2)c1OC (stereo not drawn),95.4%,–
CN1c2ccccc2C(=O)N2CCc3c([nH]c4ccccc34)C21 (stereo not drawn),–,16.6 µM (active)
O=C(NC[C@H](O)CO)c1ccncc1Nc1ccc(I)cc1F,–,20.9 µM (active)
CCOC(=O)N1CCN([N+]([O-])=NOc2cc(ON=[N+]([O-])N3CCN(C(=O)OCC)CC3)c([N+](=O)[O-])cc2[N+](=O)[O-])CC1,–,7.43 µM (active)
O=C(CO)N1CCC(c2[nH]nc(-c3ccc(Cl)cc3)c2-c2ccncn2)CC1,127%,–
CC1(COc2ccc3c(c2)ncn3-c2ccc3cccc(N4CCC(N)CC4)c3n2)COC1,–,0.059 µM (active)

# Assay: Quantitative High-Throughput drug screen in 47 multiple myeloma cell lines against the NCATS MIPE library collection: XG6_PLB cell viability assay (AID 1919865); note: nearly all actives have a fitted effect of over 40% in size;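 for viability (% of control): 100% = DMSO-only wells and 0% = media-only wells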
# Conditions: XG6 myeloma viability, CellTiter-Glo ATP luminescence, 48 h; series mostly up to 45.8 µM; viability (% of control): at the top concentration
# How it was run: as §1
SMILES,Potency,viability (% of control)
CN(C)CC[C@H](CSc1ccccc1)Nc1ccc(S(=O)(=O)NC(=O)c2ccc(N3CCN(Cc4ccccc4-c4ccc(Cl)cc4)CC3)cc2)cc1[N+](=O)[O-],3.72 µM (active),–
C[C@@H]1C[C@H]2[C@@H]3CCC4=CC(=O)C=C[C@]4(C)[C@@]3(F)[C@@H](O)C[C@]2(C)[C@@]1(O)C(=O)CO,–,128%
O=c1[nH]c(=O)n([C@H]2C[C@@H](O)[C@@H](CO)O2)cc1I,–,92.4%
C[C@]12C=CC(=O)C=C1CC[C@@H]1[C@@H]2[C@@H](O)C[C@@]2(C)[C@@H]1CC[C@]2(O)C(=O)CO,–,112%
CN1CCN2c3ncccc3Cc3ccccc3C2C1 (stereo not drawn),–,107%
N#CC(c1ccnc(NCCc2cccnc2)n1)c1nc2ccccc2s1 (stereo not drawn),5.9 µM (active),–
CN1[C@H]2CC[C@H]1CC(OC(=O)c1c[nH]c3ccccc13)C2 (stereo partly drawn),16.6 µM (active),–
Cc1cnc(-c2cc(N3CCN(C(=O)CCS(C)(=O)=O)CC3)ncc2Cl)c(C)c1,14.8 µM (active),–
CN[C@@H]1[C@@H](O)[C@@H](O[C@@H]2[C@@H](O)[C@H](O[C@H]3O[C@H](CN)[C@@H](O)[C@H](O)[C@@H]3O)[C@@H](N)C[C@@H]2NC(=O)[C@@H](O)CN)OC[C@]1(C)O,–,91.8%
CN1CCN(c2ncc(-c3cc(Cl)cc(Cl)c3Cl)c(N)n2)CC1,7.43 µM (active),–
NC(=O)c1ccc(N(C(N)=O)c2c(F)cccc2F)nc1-c1ccc(F)cc1F,1.48 µM (active),–
CCN(CC)CCCCNc1nc2cc(Cl)c(Cl)cc2nc1-c1ccc(-c2cccs2)s1,8.33 µM (active),–
CO[C@H]1/C=C\O[C@@]2(C)Oc3c(C)c(O)c4c(O)c(c(C=NN5CCN(C6CCCC6)CC5)c(O)c4c3C2=O)NC(=O)C(C)=CC=C[C@H](C)[C@H](O)[C@@H](C)[C@@H](O)[C@@H](C)[C@H](OC(C)=O)[C@H]1C,0.105 µM (active),–
CC1(C)[C@H]2CC[C@]3(C)[C@@H](C(=O)C=C4[C@@H]5C[C@@](C)(C(=O)O)CC[C@]5(C)CC[C@]43C)[C@@]2(C)CC[C@@H]1O,–,123%
CC[C@H](NC(=O)[C@H](C)NC)C(=O)N1C[C@@H](O)C[C@H]1Cc1c(-c2[nH]c3cc(F)ccc3c2C[C@H]2C[C@H](O)CN2C(=O)[C@H](CC)NC(=O)[C@H](C)NC)[nH]c2cc(F)ccc12,4.18 µM (active),–
COc1cc(C=CC(=O)O)ccc1O,–,90.5%
Cc1ccccc1-n1c(Cn2nc(-c3cccc(O)c3)c3c(N)ncnc32)nc2cccc(C)c2c1=O,0.935 µM (active),–
O=C(NCCCCN1CCOCC1)c1cc2ccccc2o1,–,107%
Cc1[nH]c(C=C2C(=O)Nc3ccc(S(=O)(=O)N(C)c4cccc(Cl)c4)cc32)c(C)c1C(=O)N1CCN(C)CC1,9.35 µM (active),–
N[C@@H](CC(=O)N1CCn2c(nnc2C(F)(F)F)C1)Cc1cc(F)c(F)cc1F,–,118%
COc1ccnc(CS(=O)c2nc3ccc(OC(F)F)cc3[nH]2)c1OC (stereo not drawn),20.9 µM (active),–
CN1c2ccccc2C(=O)N2CCc3c([nH]c4ccccc34)C21 (stereo not drawn),14.8 µM (active),–
COc1cccc(OC)c1-c1cc(C(=O)NC2(C(=O)O)C3CC4CC(C3)CC2C4)nn1-c1ccnc2cc(Cl)ccc12 (stereo not drawn),–,115%
O=C(NC[C@H](O)CO)c1ccncc1Nc1ccc(I)cc1F,7.43 µM (active),–
CCOC(=O)N1CCN([N+]([O-])=NOc2cc(ON=[N+]([O-])N3CCN(C(=O)OCC)CC3)c([N+](=O)[O-])cc2[N+](=O)[O-])CC1,4.69 µM (active),–
COc1ccc(Cn2ccc3ccc(C(=O)NO)cc32)cc1,14.8 µM (active),–
